Measured values: PubChem BioAssay
The source made the active and inactive calls. The rule behind the calls is not given here.

target: Pantothenate synthetase (Mycobacterium tuberculosis (strain ATCC 25618 / H37Rv)) (UniProt P9WIL5); assay: Coupled enzyme confirmation of inhibitors against recombinant Mtb PanC (AID 375); conditions: coupled enzyme assay; at 10 µM, active compounds read high;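 note: 0% = full reaction with vehicle and 100% = no enzyme background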
Sequence (P9WIL5 whole entry, looked up): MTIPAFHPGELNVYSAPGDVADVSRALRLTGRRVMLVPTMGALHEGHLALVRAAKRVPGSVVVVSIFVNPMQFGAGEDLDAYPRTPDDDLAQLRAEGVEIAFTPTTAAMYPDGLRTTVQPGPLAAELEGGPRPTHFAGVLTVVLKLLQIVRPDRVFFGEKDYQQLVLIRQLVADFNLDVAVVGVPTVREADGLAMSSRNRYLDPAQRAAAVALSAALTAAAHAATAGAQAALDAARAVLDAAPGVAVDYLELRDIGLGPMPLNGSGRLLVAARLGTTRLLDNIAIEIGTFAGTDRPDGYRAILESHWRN

SMILES	inhibition
COc1ccc(S(=O)(=O)n2nc(OC(=O)c3ccc(C)cc3)cc2N)cc1	5% (inactive)
CN(C(=O)c1ccc(S(=O)(=O)NC2CCCC2)cc1)C1CCCCC1	5% (inactive)
CN(C)c1ccnc(NCc2ccccc2)c1C#N	0% (inactive)
COc1ccccc1-c1nnc(SCc2ccccn2)n1C	0% (inactive)
CCOC(=O)c1ccc(CC2S/C(=C(\C#N)C(C)=O)NC2=O)cc1 (stereo not given)	10% (inactive)
CS(=O)(=O)N1CCN(C(=O)c2ccc(-c3ccccc3)cc2)CC1	9% (inactive)
O=C(Nc1ccc2oc(-c3ccncc3)nc2c1)c1cccs1	0% (inactive)
Cc1ccccc1-c1nc(CN2CCC(C(=O)NC3CCN(Cc4ccccc4)CC3)CC2)c(C)o1	0% (inactive)
Cc1ccc(S(=O)(=O)NCC(=O)OCN2C(=O)c3ccccc3C2=O)cc1	4% (inactive)
CSc1cccc(NC(=O)CN(C)S(=O)(=O)c2ccccc2)c1	0% (inactive)
COc1ccc(C2/C(=C(/O)c3ccccc3)C(=O)C(=O)N2c2ncccn2)cc1OC (stereo not given)	2% (inactive)
CN(C)S(=O)(=O)N1CCN(c2cccc(Cl)c2)CC1	0% (inactive)
Cc1cc2ncc(-c3ccc(Cl)cc3)c(N)n2n1	0% (inactive)
COc1ccc(S(=O)(=O)N2Cc3ccccc3CC2C(=O)Nc2ccc(O)cc2)cc1OC (stereo not given)	10% (inactive)
CCCCCCCCCCCCCCCC(O)C(N)CO (stereo not given)	0% (inactive)
CC(=O)Nc1cccc(NC(=O)CSc2nnnn2C(C)C)c1	5% (inactive)
COc1ccc(CN(C2CCCC2)S(=O)(=O)c2ccc(-n3cnnn3)cc2)cc1OC	0% (inactive)
O=C(NCCCN1CCOCC1)c1ccc(CS(=O)(=O)c2c(Cl)cccc2Cl)o1	0% (inactive)
CCc1nccn1S(=O)(=O)c1ccc2ccc(C)cc2c1	3% (inactive)
COc1ccc(CNc2oc(-c3cccc4ccccc34)nc2C#N)cc1	0% (inactive)

SMILES	inhibition
O=C1CN(C(=O)CN2CCCC2)C(c2ccccc2)c2cc(Br)ccc2N1 (stereo not given)	0% (inactive)
O=C(CSc1nnc(C2CC2)n1Cc1ccccc1)c1ccc(S(=O)(=O)N2CCOCC2)cc1	0% (inactive)
CC(C)OC(=O)CSc1nnc(-c2ccccn2)n1-c1ccccc1	8% (inactive)
CCCCC(c1nnnn1CS(=O)(=O)c1ccc(C)cc1)N1CCN(c2ccccc2)CC1 (stereo not given)	0% (inactive)
CC(=O)Nc1ccc(S(=O)(=O)NCC2CCC(C(=O)NCCCN3CCCC3=O)CC2)cc1 (stereo not given)	0% (inactive)
c1ccc(C(Cc2nc(-c3ccccn3)no2)c2ccccc2)cc1	0% (inactive)
Cc1cc(=O)oc2c1ccc1oc(/C(=N/O)c3ccccc3)c(C)c12	0% (inactive)
Cc1cccc(-n2c(N)c(C(=O)N3CCN(C)CC3)sc2=S)c1	1% (inactive)
O=C(NCc1ccccc1)N1CCn2c(nc3ccccc32)C1	3% (inactive)
O=C(CCCN1C(=O)c2ccccc2C1=O)NCc1cccnc1	3% (inactive)
CC(=O)c1cccc(NC(=O)CCOc2ccccc2)c1	1% (inactive)
O=C(NCc1n[nH]c(=S)n1-c1ccc(F)cc1)c1ccco1	0% (inactive)
O=C(CCS(=O)(=O)c1cc(Br)cc2c1N(C(=O)C1CC1)CC2)NCC1CCCO1 (stereo not given)	0% (inactive)
CC1(C)CC(=O)C(C=NCCO)=C(O)C1	0% (inactive)
Cc1ccc(Cl)cc1N1CCN(C(=O)c2cn(C)c(=O)c3c2c2ccccc2n3C)CC1	3% (inactive)
CCn1c(C)nc2cc(C(=O)OCCC(F)(F)F)ccc21	0% (inactive)
COc1ccccc1Nc1nc(N)nc(-c2cc3ccccc3o2)n1	0% (inactive)
CCCn1c(SCC(=O)NCCc2ccccc2)nnc1-c1ccccn1	6% (inactive)
O=C(NC1=NCCS1)NC12CC3CC(CC(C3)C1)C2	2% (inactive)
O=C(O)C1CCCN(S(=O)(=O)c2ccc(Cl)s2)C1 (stereo not given)	2% (inactive)
